From PubChem BioAssay
The list is not random: actives were taken first. Their share in the collection is about 2.4%.
Platelet DG rel – inhibitors of platelet dense granule secretion, primary screen, cell-based, MLPCN, human platelets. human platelet-rich plasma, SFLLRN dense granule ATP release, luminescence. inhibition, %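 (compounds screened at 7.5 µM in platelet-rich plasma)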. hit rate 0.22% among 300,000. AID 1663, 2009;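 active = mean replicate score, as percent of positive control, at or above 50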
SENP7 block – SENP7 protease inhibitors, primary screen, biochemical, luminescence, uHTS. hit rate 1.5% among 330,000. recombinant SENP7, Z-RLRGG-aminoluciferin luminescence, 40 min. inhibition, % at 5 µM;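 active = inhibition above about 50% at the single test dose, limit read from the data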;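 also: plate controls were DMSO with enzyme for no effect and no enzyme buffer wells for full effect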
SENP8 block-1 – human SENP8 protease inhibitors, primary screen, biochemical, fluorescence, Nedd8 protein substrate, uHTS | recombinant SENP8 | Sentrin-specific protease 8 (Homo sapiens), Q96LD8 | hit rate 0.64% among 360,000 | inhibition, % at 20 µM; in the data active = inhibition mostly above about 40%, no sharp cut-off; inactive = mostly below about 27%
SENP6 inh – SENP6 protease inhibitors, primary screen, biochemical, luminescence, uHTS; Recombinant SENP6 catalytic domain, aminoluciferin luminescence; inhibition, % at 10 µM; hit rate 1.8% among 330,000; AID 2599, 2010;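 active = inhibition above about 50% at the single tested dose, limit read from the data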;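 also: plate controls were DMSO wells with enzyme for no effect and DMSO wells lacking enzyme for full effect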
Target sequence (Q9GZR1 628-1112 limits assumed): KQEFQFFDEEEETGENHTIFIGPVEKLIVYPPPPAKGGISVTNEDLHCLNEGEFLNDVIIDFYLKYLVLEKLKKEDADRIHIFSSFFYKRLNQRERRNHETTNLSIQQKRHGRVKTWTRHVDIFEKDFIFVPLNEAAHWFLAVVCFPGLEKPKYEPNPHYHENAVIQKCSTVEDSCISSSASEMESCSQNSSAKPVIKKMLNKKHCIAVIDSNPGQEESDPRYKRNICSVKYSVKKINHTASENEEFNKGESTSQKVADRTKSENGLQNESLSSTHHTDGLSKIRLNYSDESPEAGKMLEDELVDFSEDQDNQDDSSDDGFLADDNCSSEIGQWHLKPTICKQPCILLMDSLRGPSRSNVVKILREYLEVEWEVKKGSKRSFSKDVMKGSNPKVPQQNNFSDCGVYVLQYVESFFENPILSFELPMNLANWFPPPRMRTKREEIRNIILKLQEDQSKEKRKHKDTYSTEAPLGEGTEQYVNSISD
SENP8 block-2 – SENP8 protease inhibitors, primary screen, biochemical, luminescence. Sentrin-specific protease 8 (Homo sapiens), Q96LD8. purified SENP8, Z-RLRGG-aminoluciferin cleavage. inhibition, % at 10 µM. hit rate 1.2% among 330,000. AID 2540, 2010; in the data active = inhibition above about 50%
SENP8 conf – SENP8 protease inhibitors, retest, confirmation, biochemical, luminescence, single concentration; shares compounds with SENP7 block; inhibition, % at 12.5 µM; hit rate 40% among 6,200; Recombinant SENP8, Z-RLRGG-aminoluciferin luminescence, 60 min;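 active = mean inhibition across replicates above about 50%, limit read from the data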
SENP6 confirm – SENP6 protease inhibitors, confirmation, biochemical, luminescence, single concentration | hit rate 58% among 6,200 | inhibition, % at 12.5 µM | recombinant SENP6, Z-RLRGG-aminoluciferin luminescence | shares compounds with SENP7 block
SENP7 confirm – SENP7 protease inhibitors, retest, confirmation, biochemical, luminescence, single concentration; shares compounds with SENP7 block; recombinant SENP7, Z-RLRGG-aminoluciferin luminescence, 40 min; inhibition, % at 12.5 µM; hit rate 69% among 6,200; AID 488917, 2010
Casp3 SENP sel – caspase-3 protease inhibitors, confirmation, selectivity assay for SENP inhibitor project, biochemical, single concentration; shares compounds with SENP7 block; purified caspase-3, Z-DEVD-aminoluciferin luminescence, 60 min; inhibition, % at 12.5 µM; hit rate 60% among 6,200;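 active = mean inhibition above about 50%, limit read from the data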;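 also: plate controls were enzyme with DMSO for no effect and wells without caspase-3 for full effect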
Target sequence (P42574 28-227 limits assumed): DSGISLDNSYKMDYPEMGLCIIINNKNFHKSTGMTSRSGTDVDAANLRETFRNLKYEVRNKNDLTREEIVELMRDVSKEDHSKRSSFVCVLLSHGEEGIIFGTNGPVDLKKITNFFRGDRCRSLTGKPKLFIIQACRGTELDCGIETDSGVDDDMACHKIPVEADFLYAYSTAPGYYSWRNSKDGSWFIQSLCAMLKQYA
Luc interf – interferes with luciferase luminescence in SENP counter-screen | shares compounds with SENP7 block | Pre-incubated SENP8/Z-RLRGG-aminoluciferin, luciferase luminescence interference | inhibition, % at 12.5 µM | hit rate 39% among 6,200 | AID 488919;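 active = mean inhibition above about 50% when retested at one dose, limit read from the data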;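 also: plate controls were DMSO wells with completed reaction for no effect and substrate without enzyme for full effect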
* = called active by the depositor; i = inactive; . = no result shown.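 The calls were made as follows, unless noted: active = mean inhibition above about 50% in the one-dose retest (limit read from the data); inactive = the rest.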

SMILES | Platelet DG rel | SENP7 block | SENP8 block-1 | SENP6 inh | SENP8 block-2 | SENP8 conf | SENP6 confirm | SENP7 confirm | Casp3 SENP sel | Luc interf
COCCNc1nc2cc(-c3ccc(F)cc3)sc2c(=O)n1C | . | . | -118 | . | . | . | . | . | . | .
CN(NS(=O)(=O)c1ccccc1)C(=O)c1ccccc1 | . | . | 2 | . | . | . | . | . | . | .
Cc1cn(-c2cc(NC(=O)c3ccc(C)c(NC(=O)c4cccc(-c5cn[nH]c(=O)c5)c4)c3)cc(C(F)(F)F)c2)cn1 | 3 | 2 | 2 | -5 | -6 | . | . | . | . | .
Cc1cccc(CSc2nc(N)c(C#N)c(-c3cccs3)c2C#N)c1 | -3 | -2 | -71 | 1 | 2 | . | . | . | . | .
O=C(Nc1cccnc1Cl)c1ccc(Cl)cc1 | 5 | 7 | 7 | -3 | -1 | . | . | . | . | .
Cc1nc2cc(NC(=O)c3ccc([N+](=O)[O-])s3)ccc2s1 | 8 | 39 | 25 | 2 | -7 | . | . | . | . | .
CC(=O)[C@@]1(O)[C@H](C)CC2C3CC=C4CC(OP(=O)(O)O)CC[C@]4(C)C3CC[C@@]21C (stereo not given in full) | -7 | 6 | 15 | 4 | 9 | . | . | . | . | .
O=C1CCCN1CCCNc1nc(NCc2ccccc2)nc2ccsc12 | . | . | -8 | . | . | . | . | . | . | .
Cc1occc1C(=O)N/N=C/C(Br)=C\c1ccccc1 | 14 | 96* | 14 | 92* | 91* | 91* | 95* | 101* | 90* | 61*
CCOC(=O)[C@@H]1CSCCS(=O)(=O)N1Cc1ccccc1Br | . | . | 6 | . | . | . | . | . | . | .
COc1ccc(/C=N/OCC(=O)Nc2nc3ccccc3s2)cc1OC | -2 | 75* | 21 | 87* | 70* | 11 | 78* | 94* | 64* | 51*
CCOc1ccccc1NC(=O)C1CCN(S(=O)(=O)c2ccc(OC)c(OC)c2)CC1 | 2 | 71* | 15 | -9 | 2 | 2 | 6 | 7 | 4 | 3
Nc1nn(-c2cccc(F)n2)cc1-c1ccc(Cl)cc1 | 10 | 88* | -3 | 62* | 52* | 16 | 21 | 48 | 32 | 8
CCC1(c2ccc(F)cc2)NC(=O)N(CC(=O)Nc2ccc(-c3nc4ccc(C)cc4s3)cc2)C1=O (stereo not given) | 24 | -1 | -266 | 58* | -12 | 3 | -3 | 14 | 18 | 17
CCOc1cccc(-c2cc(NCCc3ccccn3)n3nccc3n2)c1 | . | . | i | . | . | . | . | . | . | .
CCn1c2nc(SCCN3CCOCC3)nnc2c2cc(C)cc(C)c21 | -2 | 0 | 19 | 18 | 9 | . | . | . | . | .
CC(=O)Nc1nnc(CSCc2ccccc2F)s1 | . | -12 | 7 | -10 | -6 | . | . | . | . | .
COC(=O)C1=CN(c2ccc3c(c2)OCO3)C(N)=C(C#N)C1c1cccc(F)c1 (stereo not given) | . | . | -71 | . | . | . | . | . | . | .
Cc1cccc[n+]1CC(=O)/C=C1\N(C)c2ccccc2C1(C)C | 15 | -6 | 24 | -14 | -6 | . | . | . | . | .
COc1ccc(NC(=O)Cc2ccccc2)cn1 | -21 | -5 | 9 | 3 | 7 | . | . | . | . | .
CCOc1ccc(C(=O)Nc2cc(NC(=O)c3ccc(OCC)c(Cl)c3)cc(C(=O)O)c2)cc1Cl | -1 | 5 | 3 | -7 | 3 | . | . | . | . | .
COc1ccccc1C(=O)Nc1ccc(C(=O)O)cc1 | 0 | 5 | 2 | -6 | -1 | . | . | . | . | .
Cc1cccc(NC(=S)NNC(=O)c2csc3c2CCCC3)c1 | 2 | -9 | 2 | 46 | 61* | 46 | 39 | 31 | 15 | 12
CNc1cc([N+](=O)[O-])ccc1N/C=C/C(=O)c1ccc2c(c1)OCO2 | 4 | -5 | 29 | 3 | -9 | . | . | . | . | .
O=C(Cc1ccccc1)N/N=C/c1cc2c(cc1Cl)OCO2 | 9 | -6 | 11 | -15 | -18 | . | . | . | . | .
SMILES | Platelet DG rel | SENP7 block | SENP8 block-1 | SENP6 inh | SENP8 block-2 | SENP8 conf | SENP6 confirm | SENP7 confirm | Casp3 SENP sel | Luc interf
O=C(c1ccc(Cl)s1)N1CCc2ccccc21 | 2 | 89* | 16 | 89* | 81* | 54* | 68* | 81* | 80* | 54*
CCN(CC)c1ccc(Nc2nc(-c3cccnc3)cs2)cc1 | 17 | 11 | 16 | 62* | 57* | 56* | 52* | 88* | 47 | 22
O=C(Nc1ccccc1)c1cc(S(=O)(=O)NCc2ccncc2)ccc1Cl | 4 | -1 | 7 | 0 | 0 | . | . | . | . | .
CCC(=O)Nc1cccc(NC(=O)c2cc3ccccc3o2)c1 | 11 | 74* | 22 | 67* | 54* | 74* | 67* | 88* | 74* | 70*
Cc1ccsc1/C=N/Nc1nc(=O)[nH]nc1C | 51* | 89* | 12 | 91* | 80* | 86* | 87* | 98* | 96* | 71*
O=C(CN1C(=O)C2(OCCCO2)c2ccccc21)NCc1ccccc1 | 3 | 52* | 5 | -16 | -4 | -8 | -4 | -8 | 4 | 1
Cc1c(OCc2ccc(C(=O)O)o2)ccc2c3c(c(=O)oc12)CCC3 | 8 | 8 | -153 | 82* | 74* | 10 | 84* | 84* | 17 | 57*
Cc1ccc(-n2c(C)cc(C(=O)CSc3nnnn3C)c2C)cc1 | 0 | 69* | 7 | 29 | 60* | 80* | 78* | 95* | 79* | 76*
CC(=O)Nc1cccc(-c2nc3ccccc3s2)c1 | -1 | 34 | -58 | 47 | 22 | . | . | . | . | .
CSc1nc(N)c(C(=O)N(c2ccccc2)c2ccccc2)s1 | . | . | 9 | . | . | . | . | . | . | .
Cn1c(SCc2ccccc2Cl)nc2ccccc21 | -23 | 67* | 39 | 86* | 75* | -22 | 77* | 95* | 67* | 66*
CSc1ncccc1C(=O)OCC(=O)c1ccccc1 | -5 | 34 | -1 | 53* | 28 | 7 | 20 | 70* | 56* | -2
Cc1ccsc1C(=O)OCC(=O)c1ccc(OC(F)F)cc1 | . | 97* | 15 | 95* | 94* | 69* | 91* | 102* | 92* | 29
